HCT116 bCat-KO = beta-catenin-lacking colon tumor cell growth suppression. HCT116 beta-catenin knockout viability, CellTiter-Glo, 60 h; hits give low values. 140,000 compounds, 1.5% hits. AID 818. viability, % at 10 µM;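 active means viability at or under a set limit, the compound median less 4 SD, cut at about 6% in these data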;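 further: 0% = Hyamine 1622 control at 20 µM and 100% = untreated cell control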
INS promoter inh = TRM-6 insulin promoter activity inhibition; 130,000 compounds, 0.9% hits; inhibition, % at 2 µM; TRM-6 cells (human fetal islet line), insulin promoter-eGFP reporter, imaging; reporter expression induced with tamoxifen;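 active means inhibition above the mean plus 3 SD, with well images judged a real hit on visual review, cut at about 60% in these data, passing the limit was not always enough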
PTEN del growth = suppresses growth of cells with PTEN deletion | HCT116 PTEN-null viability, CellTiter-Glo, 60 h; hits give low values | viability, % at 10 µM | 140,000 compounds, 1.2% hits;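 active means viability at or below a set limit, 4 SD under the median of all tested compounds, cut at about 3.7% in these data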;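 further: PTEN knockout HCT116 line with beta catenin targeted HCT116 as companion control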
L major viab = Leishmania major promastigote growth inhibition; Leishmania major promastigotes, resazurin fluorescence viability; inhibition, % at 10 µM; 200,000 compounds, 9% hits; in the data active means inhibition above about 50%;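 further: promastigotes grown with compound for 44 hours at 28 °C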
ROMK primary = modulators of human ROMK potassium channel; P48048; Tet-inducible ROMK, thallium flux fluorescence; actives lie on both sides; B-score at 10 µM; 130,000 compounds, 2% hits; AID 1918;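 active means signal ratio slope over the read window, or its plate-corrected B-score, at least 3 SD from the plate mean, either direction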;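 further: B-score of the F/F0 ratio slope over 7 to 12 s after thallium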
p97 inhibitor = human p97 ATPase inhibition. inhibition, % at 8 µM. AID 1481. 220,000 compounds, 0.42% hits. recombinant p97 ATPase, Kinase-Glo ATP luminescence, 3 h; in the data active means inhibition above about 15%;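 further: 0% = DMSO vehicle and 100% = wells lacking enzyme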
An asterisk follows results filed as active. Only some compounds are listed: those with a hit (about 10% of all), similar ones and a draw of the others.

What do the screens show for `CCOC(=O)C1(Cc2ccccc2)CCN(Cc2nccn2CC)CC1`?
L major viab: -2; ROMK primary: 1.3; p97 inhibitor: 6

How did O=C(c1ccc(S(=O)(=O)N2CCOCC2)cc1)N1CCN(c2cccc(Cl)c2)CC1 do in these assays?
HCT116 bCat-KO: 90; INS promoter inh: -59; PTEN del growth: 86; L major viab: -2; p97 inhibitor: -9

Results for NC(=O)Cn1nnc(-c2ccc(NC(=O)c3ccc(F)cc3)cc2)n1 ?
L major viab: 1; ROMK primary: 0.82; p97 inhibitor: -4

Results for CCN(c1ccccc1)S(=O)(=O)c1ccc(F)cc1 ?
HCT116 bCat-KO: 99; INS promoter inh: 14; PTEN del growth: 88; L major viab: 4; p97 inhibitor: -7

What do the screens show for `COc1cc(S(=O)(=O)Nc2cccc(C)c2)ccc1N=Cc1c(C)[nH]n(-c2ccccc2)c1=O`?
HCT116 bCat-KO: 20; INS promoter inh: -30; PTEN del growth: 24; L major viab: 57*; p97 inhibitor: -1

Results for O=C(NNc1nc(-c2ccccc2)cs1)c1ccco1 ?
HCT116 bCat-KO: 34; INS promoter inh: -3; PTEN del growth: 44; L major viab: 67*; ROMK primary: 0.057; p97 inhibitor: -3

How did CCn1cc(C(=O)OCc2cccc(Br)c2)c(=O)c2ccc(C)nc21 do in these assays?
HCT116 bCat-KO: 93; INS promoter inh: 46; PTEN del growth: 87; L major viab: 14; p97 inhibitor: -9

Results for COCCCN1CCN(C2Cc3ccccc3Sc3ccc(Cl)cc32)CC1 (stereo unspecified) ?
HCT116 bCat-KO: 23; INS promoter inh: -31; PTEN del growth: 26; L major viab: 78*; ROMK primary: -0.11; p97 inhibitor: -13

Results for O=[N+]([O-])c1ccc(Sc2nccn2Cc2ccccc2)c([N+](=O)[O-])c1 ?
HCT116 bCat-KO: 4.8*; INS promoter inh: 16; PTEN del growth: 5; L major viab: 101*; p97 inhibitor: 3

What do the screens show for `O=C(c1cccc(NS(=O)(=O)c2ccc(F)c(F)c2)c1)N1CCN(Cc2ccccc2)CC1`?
HCT116 bCat-KO: 90; INS promoter inh: -48; PTEN del growth: 93; L major viab: 59*; p97 inhibitor: 0

Results for Cc1ccc(CNC(=O)N[C@@H](Cc2ccccc2)C(=O)O)cc1 ?
HCT116 bCat-KO: 93; INS promoter inh: -7; PTEN del growth: 98; L major viab: -4; ROMK primary: 1.3; p97 inhibitor: 6

What do the screens show for `COCCNC(=S)N/N=C(\C)c1cccc(OC)c1`?
L major viab: 2; ROMK primary: -0.44; p97 inhibitor: 5

How did CC(C)Cc1nnc(NC(=O)CCC(=O)N2CCN(S(=O)(=O)c3ccccc3)CC2)s1 do in these assays?
HCT116 bCat-KO: 97; INS promoter inh: 3; PTEN del growth: 94; L major viab: 52*; ROMK primary: 0.19; p97 inhibitor: -1

Results for CCOc1ccc(C(=O)N/N=C/c2cccc3cccnc23)cc1 ?
HCT116 bCat-KO: 10; INS promoter inh: 3; PTEN del growth: 8; L major viab: 98*; p97 inhibitor: 1

How did O=C1CC(N2CCC(O)(c3ccc(Cl)cc3)CC2)C(=O)N1Cc1ccc(N2CCCC2=O)cc1 (stereo unspecified) do in these assays?
HCT116 bCat-KO: 90; INS promoter inh: -19; PTEN del growth: 82; L major viab: 4; ROMK primary: 0.15; p97 inhibitor: -2

What do the screens show for `COc1ccc(-c2c(C(C)=O)c(C)nc3sc4c(=N)n(N)cnc4c23)cc1`?
HCT116 bCat-KO: 78; PTEN del growth: 80; L major viab: 62*; ROMK primary: 0.23; p97 inhibitor: 5

What do the screens show for `CC(C(=O)Nc1ccccc1-c1ccccc1)N1CCN(C(=O)c2ccccc2)CC1` (stereo unspecified)?
p97 inhibitor: -4

Results for CC(=O)c1c(C)nc2ccccc2c1N ?
HCT116 bCat-KO: 48; INS promoter inh: 88*; PTEN del growth: 26; L major viab: 96*; ROMK primary: 0.03; p97 inhibitor: 0

Results for CCCOc1ccc(/C=N/Nc2ccccc2[N+](=O)[O-])c(O)c1 ?
HCT116 bCat-KO: 48; INS promoter inh: -10; PTEN del growth: 46; L major viab: -9; ROMK primary: 0.43; p97 inhibitor: 6

Results for C/C(=N\NC(=O)CNc1cccc(C)c1)c1ccc(Br)s1 ?
HCT116 bCat-KO: 79; INS promoter inh: 17; PTEN del growth: 88; L major viab: 57*; ROMK primary: 0.055; p97 inhibitor: 1

Results for O=c1c2c3c(sc2n(CCN2CCCC2)c(=O)n1Cc1ccco1)CCCCC3 ?
HCT116 bCat-KO: 61; PTEN del growth: 62; L major viab: 87*; p97 inhibitor: 2

What do the screens show for `Cc1cccc(C(=O)Nc2nnc(-c3cccnc3)o2)c1`?
INS promoter inh: 64; L major viab: 65*; ROMK primary: 1.8; p97 inhibitor: 8

What do the screens show for `O=c1[nH]c(CSc2nc(-c3ccc(F)cc3)cs2)nc2ccccc12`?
HCT116 bCat-KO: 88; INS promoter inh: 27; PTEN del growth: 97; L major viab: 47; ROMK primary: 0.98; p97 inhibitor: 5

What do the screens show for `CC(C)Oc1ccc(-c2nc(NCC3CCCO3)c3ccccc3n2)cc1` (stereo unspecified)?
p97 inhibitor: 0

Results for CCCNC(=O)COC(=O)CCC(=O)c1cccs1 ?
HCT116 bCat-KO: 99; INS promoter inh: 29; PTEN del growth: 100; L major viab: 57*; p97 inhibitor: -3

Results for CCOC(=O)C1=NN(c2ccccc2)C2C(=O)N(c3ccccc3OC)C(=O)C12 (stereo unspecified) ?
p97 inhibitor: -1

What do the screens show for `CCN(CC)c1ccc2c(c1)OC(N)=C(C#N)C2c1cccnc1` (stereo unspecified)?
HCT116 bCat-KO: 17; PTEN del growth: 18; L major viab: 81*; p97 inhibitor: -7

What do the screens show for `C=CCNCCCCOc1ccc(C)cc1[N+](=O)[O-]`?
HCT116 bCat-KO: 84; INS promoter inh: -10; PTEN del growth: 85; L major viab: 61*; p97 inhibitor: 3

How did O=C(NNC(=O)C12CC3CC(CC(C3)C1)C2)c1cnccn1 do in these assays?
HCT116 bCat-KO: 18; INS promoter inh: 26; PTEN del growth: 21; L major viab: 89*; ROMK primary: -0.02; p97 inhibitor: 3

What do the screens show for `Cc1ccc(NC2=Nc3ccccc3CC2)cc1`?
HCT116 bCat-KO: 99; INS promoter inh: -35; PTEN del growth: 101; L major viab: 45; ROMK primary: 1.7; p97 inhibitor: 3

What do the screens show for `O=C(CSc1ccc(-c2ccccn2)nn1)N1CCCC1`?
INS promoter inh: 19; L major viab: -2; ROMK primary: -0.087; p97 inhibitor: -1

How did CCC(c1nnnn1CCc1ccccc1)N(Cc1ccco1)Cc1cc2cc(C)cc(C)c2[nH]c1=O (stereo unspecified) do in these assays?
HCT116 bCat-KO: 12; PTEN del growth: 6; L major viab: 90*; ROMK primary: -1.6; p97 inhibitor: -5

How did CCOc1ccccc1/C=N/NC(=O)c1cccc(S(=O)(=O)N2CCOCC2)c1 do in these assays?
L major viab: 0; ROMK primary: 0.44; p97 inhibitor: -1

Assay outcomes (PubChem BioAssay)
